Laboratory results taken from PubChem BioAssay (NCI).
About 83,000 compounds went through this panel and 20% of them were active in at least one assay; those are over-represented in the sample as a whole.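 How to read the values: 0–100, growth inhibition (40 = 60% inhibited); 0, no net growth; -100 to 0, cell death (-40 = 40% of starting cells died; -100 = all dead).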 A number with no mark means an inactive call. Calls of active or inactive are those of the source. How the source made its calls: active means growth percent below 10; inactive means the rest.

Key:
Test in all cases: NCI-60 one-dose screen, 48 h (100 = growth as untreated, 0 = no growth, -100 = all killed)
Details in all cases: 10 µM
786-0 renal = test system: 786-0 renal
MALME-3M melanoma = test system: MALME-3M melanoma
MDA-MB-231 breast = test system: MDA-MB-231 breast
SF-268 CNS = test system: SF-268 CNS
SF-295 CNS = test system: SF-295 CNS
UACC-257 melanoma = test system: UACC-257 melanoma
SK-MEL-28 melanoma = test system: SK-MEL-28 melanoma
EKVX NSCLC = test system: EKVX NSCLC
UO-31 renal = test system: UO-31 renal
TK-10 renal = test system: TK-10 renal
ACHN renal = test system: ACHN renal
CAKI-1 renal = test system: CAKI-1 renal
A498 renal = test system: A498 renal
OVCAR-8 ovarian = test system: OVCAR-8 ovarian
OVCAR-5 ovarian = test system: OVCAR-5 ovarian
OVCAR-3 ovarian = test system: OVCAR-3 ovarian
HS 578T breast = test system: HS 578T breast
BT-549 breast = test system: BT-549 breast
MDA-MB-435 melanoma = test system: MDA-MB-435 melanoma
SW-620 colon = test system: SW-620 colon

SMILES | growth (786-0 renal) | growth (MALME-3M melanoma) | growth (MDA-MB-231 breast) | growth (SF-268 CNS) | growth (SF-295 CNS) | growth (UACC-257 melanoma) | growth (SK-MEL-28 melanoma) | growth (EKVX NSCLC) | growth (UO-31 renal) | growth (TK-10 renal) | growth (ACHN renal) | growth (CAKI-1 renal) | growth (A498 renal) | growth (OVCAR-8 ovarian) | growth (OVCAR-5 ovarian) | growth (OVCAR-3 ovarian) | growth (HS 578T breast) | growth (BT-549 breast) | growth (MDA-MB-435 melanoma) | growth (SW-620 colon)
COc1ccc(NCc2cn(-c3ccc(C(=O)O)cc3)nc2-c2ccc(F)cc2)cc1C(F)(F)F | 78.2% | 27.3% | 82.6% | 53.8% | 29.6% | 64.9% | 33.3% | 45.5% | 35.9% | 95.7% | 43.1% | 65.2% | 112% | 37.5% | 72.4% | 53.4% | 48.7% | 33.2% | 36.8% | 60.1%
CCOC(=O)c1ccc(NC(=O)CSC(CC(=O)c2sc(Nc3ccccn3)nc2C)c2ccccc2F)cc1 (stereo not given) | -12.5% (active) | 34.2% | 10.5% | -0.243% (active) | 0.23% (active) | 39% | 33.3% | 20.2% | -2.98% (active) | 28.7% | 12.1% | 2.96% (active) | -1.49% (active) | -0.285% (active) | -6.86% (active) | 6.5% (active) | 8.86% (active) | -9.95% (active) | -10.7% (active) | 0.242% (active)
O=C(c1ccc(F)cc1)C(c1c[nH]c2ccccc12)c1c[nH]c2ccccc12 | 80.1% | 69.5% | 58.8% | 63% | 105% | 86.3% | 63.6% | 88.5% | 43.8% | 148% | 39.4% | 31.5% | 98.3% | 76.3% | 52.5% | 46.9% | 86.1% | 71.4% | 58.4% | 5.23% (active)
O=C(c1ccc(Cl)cc1)C(c1c[nH]c2ccccc12)c1c[nH]c2ccccc12 | -87.6% (active) | -91.5% (active) | 3.98% (active) | 9.45% (active) | 14.5% | -39.8% (active) | -92.5% (active) | -69% (active) | -94.6% (active) | -62.2% (active) | -99.9% (active) | -90.3% (active) | 58.9% | -92.8% (active) | -60.7% (active) | -84% (active) | 27.2% | -38.2% (active) | -68.6% (active) | -52.6% (active)
Cn1cc(-c2nnc(N)nc2-c2c[nH]c3ccc(F)cc23)c2cc(Br)cnc21 | 48% | 106% | 56.1% | 60.1% | 41% | 99.6% | 52.4% | 94% | 43.1% | 45.5% | 47% | 37.4% | 47.1% | 71.5% | 83.3% | 57.5% | 52% | 51.1% | 67.2% | 68.5%
COc1ccc2[nH]cc(-c3nc(N)nnc3-c3cn(C)c4ncc(Br)cc34)c2c1 | 12.8% | 28.7% | 21% | 12.9% | 17% | 39% | 37.5% | 35.1% | 3.12% (active) | 11% | 10.2% | -0.341% (active) | -21.6% (active) | 1.18% (active) | 20.6% | -0.754% (active) | 28.2% | -38.5% (active) | -38.8% (active) | 17.8%
O=[N+]([O-])c1cccc(-c2nnc3c(/C=C/c4ccccc4O)nc4ccccc4n23)c1 | 77.7% | 86.5% | 72.2% | 77.7% | 62.5% | 59.5% | 38.2% | 54.2% | 41.8% | 112% | 35.8% | 40.6% | 89.4% | 58.1% | 81.4% | 69.1% | 30.7% | 62.6% | 40.7% | 41.7%
Cc1cc(N=C2NC(=O)/C(=C/c3cc(C(C)(C)C)c(O)c(C(C)(C)C)c3)S2)n[nH]1 | 12% | 19.2% | 22.8% | 32.7% | -0.721% (active) | 4.76% (active) | 22.9% | 2.77% (active) | 16.7% | -11.6% (active) | 14% | 12.4% | -8.54% (active) | 8.93% (active) | 36.6% | 9.43% (active) | -3.19% (active) | -1.78% (active) | 4.96% (active) | 15.3%
Cc1ccc(COc2ccc(NC(=O)Nc3ccc(Cl)c(C(F)(F)F)c3)cc2)cc1 | 89.4% | 75.5% | 90.2% | 86.2% | 67.7% | 76.1% | 93.6% | 63.1% | 63.5% | 77.9% | 56.8% | 61.7% | 82.6% | 80.4% | 85% | 68.7% | 86.7% | 74.4% | 86.1% | 86.5%
Cn1cc(/C=C(/SS/C(=C/c2cn(C)c3cccc(C(=O)O)c23)C(=O)O)C(=O)O)c2c(C(=O)O)cccc21 | 104% | 97.9% | 102% | 101% | 105% | 104% | 98.3% | 98.2% | 88.1% | 93% | 110% | 87.9% | 109% | 103% | 105% | 109% | 108% | 114% | 98% | 116%
O=C(CSc1nc2ccccc2c(=O)n1-c1ccc(Cl)cc1)Nc1ccc(-c2nc3ccccc3[nH]2)cc1 | -76.9% (active) | -78.1% (active) | -14.8% (active) | -33.3% (active) | -7.28% (active) | 13.3% | -62% (active) | 27.4% | -39.1% (active) | -31.9% (active) | 3.26% (active) | -67.9% (active) | 109% | -17.8% (active) | 67.8% | -35.5% (active) | -27.4% (active) | 35.6% | -16% (active) | 7.92% (active)
O=C(Nc1ccc(OCc2ccc(Cl)cc2)cc1)Nc1ccc(Cl)c(C(F)(F)F)c1 | 17.2% | -16.6% (active) | 13.4% | 43.3% | -12.8% (active) | -6.05% (active) | 35.6% | 2.59% (active) | 6.65% (active) | 18.5% | 11.2% | 1.19% (active) | -12.4% (active) | 13.5% | 53.3% | 29.3% | 22.1% | -17% (active) | 14.2% | 25.1%
CCn1c(SCC(=O)Nc2ccc(-c3nc4ccccc4[nH]3)cc2)nc2ccccc2c1=O | -89.1% (active) | -83.6% (active) | -71.1% (active) | -29.4% (active) | -66.8% (active) | -84.6% (active) | -76.7% (active) | -42.5% (active) | -95.4% (active) | -95.4% (active) | -86.4% (active) | -99.2% (active) | -75% (active) | -85.5% (active) | -44.4% (active) | -66.1% (active) | -37.8% (active) | -83.6% (active) | -94.7% (active) | -35.5% (active)
COc1ccc(C2c3sc4ccc(C)cc4c3Oc3nc[nH]c(=O)c32)cc1 (stereo not given) | 103% | 84.8% | 83.6% | 89.7% | 107% | 88.2% | 80.9% | 92.7% | 64.5% | 137% | 106% | 60% | 119% | 98.1% | 113% | 89% | 78.5% | 77.9% | -0.755% (active) | 67.1%
O=C(Nc1ccc(OCC(=O)c2ccc(Cl)cc2)cc1)Nc1ccc(Cl)c(C(F)(F)F)c1 | 26% | 27.4% | 48.1% | 46.5% | 27.5% | 19.8% | 32.7% | 16.9% | 13.9% | 71.9% | 16.8% | 41.1% | 0.685% (active) | 30.1% | 61.2% | 34% | 18% | 76% | 51.5% | 47.7%
COc1ccc(C2c3sc4ccc(C)cc4c3Oc3nc(N)nc(N)c32)cc1 (stereo not given) | 102% | 85.3% | 89.3% | 88.6% | 102% | 94.9% | 93.2% | 76.4% | 60.5% | 125% | 94.4% | 63.3% | 113% | 87% | 96.2% | 96.8% | 78.8% | 84.5% | 9.83% (active) | 84.8%
